{"source": "PubChem BioAssay AID1159580", "about": "(chemical genetic matrix, 2015)", "assay": "chemical genetic growth profiling, strain panel (AID 1159580);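 also: tested at 20 µM; growth read once vehicle control cultures reached saturation at 30 °C; 1 = growth at the plate median or of vehicle wells; lower values mean less growth of the strain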", "conditions": "S. cerevisiae deletion strains, growth OD", "note": "Where “and” joins values, the source holds several entries; their conditions need not be identical. Equal values may be shown once. Hit rate of the full screen: of about 5,500 compounds, about 2,000 (36%) were called active. Roughly 18% stayed inconclusive and do not appear here. This is one part of the list. Unmarked numbers belong to inactive results. Rule as the data show it: active = normalized growth mostly below about 0.91 (no sharp cut-off); inconclusive = no clear call, values can overlap the other calls; inactive = mostly above about 0.92."}
{"molecule": "CC[n+]1c(-c2ccccc2)c2cc(N)ccc2c2ccc(N)cc21", "values": [{"measurement": "normalized growth", "setting": "locus YAL013W, strain DEP1, stronger effect = lower value", "value": "0.879 (active)"}, {"measurement": "normalized growth", "setting": "locus YAL021C, strain ccr4, stronger effect = lower value", "value": 0.918}, {"measurement": "normalized growth", "setting": "locus YAL026C, strain drs2, stronger effect = lower value", "value": 0.966}, {"measurement": "normalized growth", "setting": "locus YAL030W, strain snc1, stronger effect = lower value", "value": 0.971}, {"measurement": "normalized growth", "setting": "locus YBL061C, strain skt5, stronger effect = lower value", "value": 0.974}, {"measurement": "normalized growth", "setting": "locus YBR009C, strain hhf1, stronger effect = lower value", "value": 0.966}, {"measurement": "normalized growth", "setting": "locus YBR021W, strain FUR4, stronger effect = lower value", "value": 1.06}, {"measurement": "normalized growth", "setting": "locus YBR023C, strain chs3, stronger effect = lower value", "value": 0.979}, {"measurement": "normalized growth", "setting": "locus YBR171W, strain sec66, stronger effect = lower value", "value": 0.977}, {"measurement": "normalized growth", "setting": "locus YBR229C, strain ROT2, stronger effect = lower value", "value": 0.952}, {"measurement": "normalized growth", "setting": "locus YBR231C, strain swc5, stronger effect = lower value", "value": 0.966}, {"measurement": "normalized growth", "setting": "locus YBR279W, strain paf1, stronger effect = lower value", "value": 0.947}, {"measurement": "normalized growth", "setting": "locus YCL011C, strain gbp2, stronger effect = lower value", "value": 0.981}, {"measurement": "normalized growth", "setting": "locus YCL016C, strain dcc1, stronger effect = lower value", "value": 0.943}, {"measurement": "normalized growth", "setting": "locus YCL029C, strain bik1, stronger effect = lower value", "value": "0.664 (active)"}, {"measurement": "normalized growth", "setting": "locus YCL069W, strain vba3, stronger effect = lower value", "value": 0.959}, {"measurement": "normalized growth", "setting": "locus YCR088W, strain abp1, stronger effect = lower value", "value": 0.954}, {"measurement": "normalized growth", "setting": "locus YDL005C, strain med2, stronger effect = lower value", "value": 0.99}, {"measurement": "normalized growth", "setting": "locus YDL035C, strain GPR1, stronger effect = lower value", "value": "0.703 (active)"}, {"measurement": "normalized growth", "setting": "locus YDL040C, strain nat1, stronger effect = lower value", "value": 0.969}, {"measurement": "normalized growth", "setting": "locus YDL074C, strain BRE1, stronger effect = lower value", "value": 0.822}, {"measurement": "normalized growth", "setting": "locus YDL101C, strain DUN1, stronger effect = lower value", "value": 0.93}, {"measurement": "normalized growth", "setting": "locus YDL134C, strain PPH21, stronger effect = lower value", "value": "0.776 (active)"}, {"measurement": "normalized growth", "setting": "locus YDL185W, strain tfp1, stronger effect = lower value", "value": "0.853 (active)"}, {"measurement": "normalized growth", "setting": "locus YDL192W, strain arf1, stronger effect = lower value", "value": 0.922}, {"measurement": "normalized growth", "setting": "locus YDR001C, strain nth1, stronger effect = lower value", "value": 0.953}, {"measurement": "normalized growth", "setting": "locus YDR069C, strain doa4, stronger effect = lower value", "value": 0.974}, {"measurement": "normalized growth", "setting": "locus YDR101C, strain arx1, stronger effect = lower value", "value": "0.886 (active)"}, {"measurement": "normalized growth", "setting": "locus YDR137W, strain rgp1, stronger effect = lower value", "value": 0.997}, {"measurement": "normalized growth", "setting": "locus YDR159W, strain sac3, stronger effect = lower value", "value": 1.02}, {"measurement": "normalized growth", "setting": "locus YDR162C, strain NBP2, stronger effect = lower value", "value": "0.706 (active)"}, {"measurement": "normalized growth", "setting": "locus YDR195W, strain ref2", "value": 1.04}, {"measurement": "normalized growth", "setting": "locus YDR297W, strain sur2, stronger effect = lower value", "value": 0.954}, {"measurement": "normalized growth", "setting": "locus YDR318W, strain mcm21, stronger effect = lower value", "value": "0.885 (active)"}, {"measurement": "normalized growth", "setting": "locus YDR334W, strain swr1, stronger effect = lower value", "value": 0.957}, {"measurement": "normalized growth", "setting": "locus YDR335W, strain msn5, stronger effect = lower value", "value": 0.983}, {"measurement": "normalized growth", "setting": "locus YDR388W, stronger effect = lower value", "value": "0.859 (active)"}, {"measurement": "normalized growth", "setting": "locus YDR392W, strain spt3, stronger effect = lower value", "value": 0.965}, {"measurement": "normalized growth", "setting": "locus YDR502C, strain sam2, stronger effect = lower value", "value": "0.801 (active)"}, {"measurement": "normalized growth", "setting": "locus YEL003W, strain gim4, stronger effect = lower value", "value": 0.956}, {"measurement": "normalized growth", "setting": "locus YEL037C, strain rad23, stronger effect = lower value", "value": 0.965}, {"measurement": "normalized growth", "setting": "locus YEL061C, strain CIN8 (second series), stronger effect = lower value", "value": 0.946}, {"measurement": "normalized growth", "setting": "locus YEL061C, strain CIN8, stronger effect = lower value", "value": "0.766 (active)"}, {"measurement": "normalized growth", "setting": "locus YER015W, strain faa2, stronger effect = lower value", "value": 0.97}, {"measurement": "normalized growth", "setting": "locus YER016W, strain bim1, stronger effect = lower value", "value": 0.953}, {"measurement": "normalized growth", "setting": "locus YER110C, stronger effect = lower value", "value": 0.967}, {"measurement": "normalized growth", "setting": "locus YER111C, strain swi4, stronger effect = lower value", "value": 0.939}, {"measurement": "normalized growth", "setting": "locus YER155C, strain BEM2 (second series), stronger effect = lower value", "value": 0.939}, {"measurement": "normalized growth", "setting": "locus YER155C, strain BEM2, stronger effect = lower value", "value": 0.937}, {"measurement": "normalized growth", "setting": "locus YER167W, strain BCK2, stronger effect = lower value", "value": "0.756 (active)"}, {"measurement": "normalized growth", "setting": "locus YFR010W, strain ubp6, stronger effect = lower value", "value": 0.97}, {"measurement": "normalized growth", "setting": "locus YGL078C, strain dbp3, stronger effect = lower value", "value": "0.898 (active)"}, {"measurement": "normalized growth", "setting": "locus YGL086W, strain mad1, stronger effect = lower value", "value": "0.856 (active)"}, {"measurement": "normalized growth", "setting": "locus YGL167C, strain pmr1, stronger effect = lower value", "value": 0.986}, {"measurement": "normalized growth", "setting": "locus YGL173C, strain kem1, stronger effect = lower value", "value": 0.96}, {"measurement": "normalized growth", "setting": "locus YGL227W, strain vid30, stronger effect = lower value", "value": 0.975}, {"measurement": "normalized growth", "setting": "locus YGL240W, strain doc1, stronger effect = lower value", "value": 1.01}, {"measurement": "normalized growth", "setting": "locus YGL248W, strain PDE1, stronger effect = lower value", "value": "0.845 (active)"}, {"measurement": "normalized growth", "setting": "locus YGL253W, strain hxk2, stronger effect = lower value", "value": 0.94}, {"measurement": "normalized growth", "setting": "locus YGR135W, strain pre9, stronger effect = lower value", "value": "0.872 (active)"}, {"measurement": "normalized growth", "setting": "locus YGR252W, strain gcn5, stronger effect = lower value", "value": 0.94}, {"measurement": "normalized growth", "setting": "locus YHR013C, strain ard1, stronger effect = lower value", "value": 0.988}, {"measurement": "normalized growth", "setting": "locus YHR027C, strain rpn1, stronger effect = lower value", "value": 0.954}, {"measurement": "normalized growth", "setting": "locus YHR030C, strain SLT2, stronger effect = lower value", "value": "0.906 (active) and 0.85 (active)"}, {"measurement": "normalized growth", "setting": "locus YHR079C, strain IRE1 (second series), stronger effect = lower value", "value": "0.857 (active)"}, {"measurement": "normalized growth", "setting": "locus YHR079C, strain IRE1, stronger effect = lower value", "value": "0.832 (active)"}, {"measurement": "normalized growth", "setting": "locus YHR094C, strain hxt1, stronger effect = lower value", "value": 0.925}, {"measurement": "normalized growth", "setting": "locus YHR129C, strain ARP1, stronger effect = lower value", "value": "0.895 (active)"}, {"measurement": "normalized growth", "setting": "locus YHR142W, strain chs7, stronger effect = lower value", "value": 0.974}, {"measurement": "normalized growth", "setting": "locus YHR200W, strain rpn10, stronger effect = lower value", "value": "0.864 (active)"}, {"measurement": "normalized growth", "setting": "locus YIL066C, strain RNR3, stronger effect = lower value", "value": "0.827 (active)"}, {"measurement": "normalized growth", "setting": "locus YIL073C, strain SPO22, stronger effect = lower value", "value": "0.662 (active)"}, {"measurement": "normalized growth", "setting": "locus YIL125W, strain kgd1, stronger effect = lower value", "value": "0.88 (active)"}, {"measurement": "normalized growth", "setting": "locus YIR030C, strain dcg1, stronger effect = lower value", "value": "0.889 (active)"}, {"measurement": "normalized growth", "setting": "locus YJL092W, strain hpr5, stronger effect = lower value", "value": 0.946}, {"measurement": "normalized growth", "setting": "locus YJL095W, strain BCK1 (second series), stronger effect = lower value", "value": 0.979}, {"measurement": "normalized growth", "setting": "locus YJL095W, strain BCK1, stronger effect = lower value", "value": "0.79 (active) and 0.852 (active)"}, {"measurement": "normalized growth", "setting": "locus YJL115W, strain asf1, stronger effect = lower value", "value": 0.926}, {"measurement": "normalized growth", "setting": "locus YJL129C, strain trk1, stronger effect = lower value", "value": 1.08}, {"measurement": "normalized growth", "setting": "locus YJL134W, strain LCB3, stronger effect = lower value", "value": "0.924 (active)"}, {"measurement": "normalized growth", "setting": "locus YJL154C, strain vps35, stronger effect = lower value", "value": 0.949}, {"measurement": "normalized growth", "setting": "locus YJL164C, strain tpk1, stronger effect = lower value", "value": 0.963}, {"measurement": "normalized growth", "setting": "locus YJL166W, strain qcr8, stronger effect = lower value", "value": 0.993}, {"measurement": "normalized growth", "setting": "locus YJL168C, strain set2, stronger effect = lower value", "value": "0.915 (active)"}, {"measurement": "normalized growth", "setting": "locus YJL187C, strain SWE1 (second series), stronger effect = lower value", "value": "0.819 (active)"}, {"measurement": "normalized growth", "setting": "locus YJL187C, strain SWE1, stronger effect = lower value", "value": 0.995}, {"measurement": "normalized growth", "setting": "locus YJR043C, strain POL32, stronger effect = lower value", "value": "0.687 (active)"}, {"measurement": "normalized growth", "setting": "locus YJR066W, strain TOR1, stronger effect = lower value", "value": "0.773 (active)"}]}
